From PubChem BioAssay AID1159580 (chemical genetic matrix, 2015)
“And” between values parts separate entries of the source, which are not always exact repeats. Equal values may be shown once. Out of some 5,500 compounds screened, about 2,000 (36%) were called active. Not shown: some 18% with an inconclusive outcome. Rule as the data show it: active = normalized growth mostly below about 0.91 (no sharp cut-off); inconclusive = no clear call, values can overlap the other calls; inactive = mostly above about 0.92. This is one part of the list.

Test: chemical genetic growth profiling, strain panel (AID 1159580);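 also: tested at 20 µM; growth read once vehicle control cultures reached saturation at 30 °C; 1 = growth at the plate median or of vehicle wells; lower values mean less growth of the strain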
Details: S. cerevisiae deletion strains, growth OD

Measured: normalized growth

COc1cc(OC)c2c(c1Cl)OC1(C2=O)C(O)=CC(=O)CC1C (stereo unspecified)
inactive: locus YAL021C, strain ccr4, active compounds read low 1.02 | locus YAL026C, strain drs2, active compounds read low 1.01 | locus YAL030W, strain snc1, active compounds read low 1.01 | locus YBL061C, strain skt5, active compounds read low 1.01 | locus YBR009C, strain hhf1, active compounds read low 1.01 | locus YBR021W, strain FUR4, active compounds read low 1.04 | locus YBR023C, strain chs3, active compounds read low 1.01 | locus YBR171W, strain sec66, active compounds read low 1.03 | locus YBR229C, strain ROT2, active compounds read low 1.02 | locus YBR231C, strain swc5, active compounds read low 1.01 | locus YBR279W, strain paf1, active compounds read low 1.01 | locus YCL011C, strain gbp2, active compounds read low 1.02 | locus YCL016C, strain dcc1, active compounds read low 1.01 | locus YCL029C, strain bik1, active compounds read low 1.01 | locus YCL061C, strain MRC1, active compounds read low 1.01 | locus YCL069W, strain vba3, active compounds read low 1.01 | locus YCR088W, strain abp1, active compounds read low 1.01 | locus YDL005C, strain med2, active compounds read low 1.01 | locus YDL035C, strain GPR1, active compounds read low 1.04 | locus YDL040C, strain nat1, active compounds read low 1.01 | locus YDL074C, strain BRE1, active compounds read low 1.07 | locus YDL101C, strain DUN1, active compounds read low 1.03 | locus YDL134C, strain PPH21, active compounds read low 1.01 | locus YDL185W, strain tfp1, active compounds read low 0.981 | locus YDL192W, strain arf1, active compounds read low 1.02 | locus YDR001C, strain nth1, active compounds read low 1.01 | locus YDR069C, strain doa4, active compounds read low 1.01 | locus YDR101C, strain arx1, active compounds read low 1.02 | locus YDR137W, strain rgp1, active compounds read low 1.02 | locus YDR159W, strain sac3, active compounds read low 1.02 | locus YDR162C, strain NBP2, active compounds read low 1.05 | locus YDR195W, strain ref2 1.03 | locus YDR297W, strain sur2, active compounds read low 1.01 | locus YDR318W, strain mcm21, active compounds read low 1 | locus YDR334W, strain swr1, active compounds read low 1.01 | locus YDR335W, strain msn5, active compounds read low 1.02 | locus YDR388W, active compounds read low 1.01 | locus YDR392W, strain spt3, active compounds read low 1.01 | locus YDR502C, strain sam2, active compounds read low 0.986 | locus YEL003W, strain gim4, active compounds read low 1.01 | locus YEL037C, strain rad23, active compounds read low 1 | locus YEL061C, strain CIN8 (second series), active compounds read low 1.01 | locus YER015W, strain faa2, active compounds read low 1.01 | locus YER016W, strain bim1, active compounds read low 1.02 | locus YER110C, active compounds read low 0.977 | locus YER111C, strain swi4, active compounds read low 1.01 | locus YER155C, strain BEM2 (second series), active compounds read low 1.03 | locus YER155C, strain BEM2, active compounds read low 1.02 | locus YER167W, strain BCK2, active compounds read low 1.02 | locus YFR010W, strain ubp6, active compounds read low 1.01 | locus YGL078C, strain dbp3, active compounds read low 0.978 | locus YGL086W, strain mad1, active compounds read low 1.01 | locus YGL167C, strain pmr1, active compounds read low 1.02 | locus YGL173C, strain kem1, active compounds read low 1.01 | locus YGL227W, strain vid30, active compounds read low 1.01 | locus YGL240W, strain doc1, active compounds read low 1 | locus YGL248W, strain PDE1, active compounds read low 1.02 | locus YGL253W, strain hxk2, active compounds read low 1.01 | locus YGR135W, strain pre9, active compounds read low 0.983 | locus YGR252W, strain gcn5, active compounds read low 0.915 | locus YHR013C, strain ard1, active compounds read low 1.03 | locus YHR027C, strain rpn1, active compounds read low 1.01 | locus YHR030C, strain SLT2, active compounds read low 1.02 and 0.99 | locus YHR079C, strain IRE1 (second series), active compounds read low 0.979 | locus YHR079C, strain IRE1, active compounds read low 0.997 | locus YHR094C, strain hxt1, active compounds read low 0.983 | locus YHR129C, strain ARP1, active compounds read low 1.02 | locus YHR142W, strain chs7, active compounds read low 1.02 | locus YHR200W, strain rpn10, active compounds read low 0.999 | locus YIL066C, strain RNR3, active compounds read low 1.07 | locus YIL073C, strain SPO22, active compounds read low 1 | locus YIL125W, strain kgd1, active compounds read low 0.99 | locus YIR030C, strain dcg1, active compounds read low 1.01 | locus YJL092W, strain hpr5, active compounds read low 1.01 | locus YJL095W, strain BCK1 (second series), active compounds read low 1 | locus YJL095W, strain BCK1, active compounds read low 1.04 and 0.978 | locus YJL115W, strain asf1, active compounds read low 1 | locus YJL129C, strain trk1, active compounds read low 1.02 | locus YJL134W, strain LCB3, active compounds read low 1.02 | locus YJL154C, strain vps35, active compounds read low 1.02 | locus YJL164C, strain tpk1, active compounds read low 1.01 | locus YJL166W, strain qcr8, active compounds read low 1.01 | locus YJL168C, strain set2, active compounds read low 0.977 | locus YJL187C, strain SWE1 (second series), active compounds read low 1.03 | locus YJL187C, strain SWE1, active compounds read low 1.01 | locus YJR066W, strain TOR1, active compounds read low 0.9
